From the antibiotic and cytotoxicity screens of Wong et al. (2023)
About 3,300 (8.5%) of roughly 39,000 compounds were called active. The list comes from a sample in which actives are over-represented; it also holds similar structures and randomly drawn compounds.

These compounds were tested on HepG2 (assay: cytotoxicity call (relative viability < 0.9)). Conditions: 10 µM.

SMILES	cytotoxicity call
C[C@H](CO)N1C[C@H](C)[C@@H](CN(C)Cc2ccc(Cl)c(Cl)c2)Oc2ccc(NC(=O)Cc3cn(C)c4ccccc34)cc2C1=O	inactive
C[C@@H]1CCCCO[C@@H](CN(C)C(=O)Nc2ccc(C(F)(F)F)cc2)[C@H](C)CN([C@H](C)CO)C(=O)c2cc(NC(=O)Cc3ccccc3)ccc2O1	active
C[C@H]1CN([C@@H](C)CO)C(=O)Cc2cc(NC(=O)Nc3cccc4ccccc34)ccc2O[C@@H]1CN(C)Cc1ccncc1	inactive
CCc1nc2ccc(C(=O)N3CCN(S(=O)(=O)CC)CC3)cn2c1N(CC)C(=O)CCC1CCCC1	inactive
C[C@H]1CN([C@@H](C)CO)C(=O)Cc2cc(NC(=O)Nc3ccc(F)cc3)ccc2O[C@@H]1CN(C)C(=O)Nc1ccc(C(F)(F)F)cc1	inactive
C=CCOC(=O)[C@@H]1[C@H]2C(=O)O[C@H](c3ccccc3)[C@H](c3ccccc3)N2[C@H](c2ccc(OCCOC(=O)[C@H]3C[C@H]4C(=O)N[C@@H](CC(C)C)C(=O)N4[C@H]3c3ccc(O)cc3)cc2)[C@@]12C(=O)Nc1ccc(I)cc12	inactive
COCCNC(=O)C[C@@H]1CC[C@H]2[C@@H](COC[C@H](O)CN2C(=O)Nc2ccc3c(c2)OCO3)O1	inactive
C[C@@H]1CN([C@@H](C)CO)C(=O)c2cc(NC(=O)C3CCCCC3)ccc2O[C@H]1CN(C)Cc1ccc(-c2ccccc2)cc1	inactive
Cc1ccc(S(=O)(=O)N(C)C[C@H]2OCCCC[C@@H](C)Oc3ccc(NC(=O)C4CCCCC4)cc3C(=O)N([C@H](C)CO)C[C@@H]2C)cc1	active
C[C@@H]1CN([C@H](C)CO)C(=O)Cc2cc(NC(=O)Nc3cccc4ccccc34)ccc2O[C@@H]1CN(C)S(=O)(=O)c1ccc(Cl)cc1	inactive
CC(C)NC(=O)Nc1ccc2c(c1)C(=O)N([C@@H](C)CO)C[C@@H](C)[C@@H](CN(C)S(=O)(=O)c1cn(C)cn1)OCCCC[C@@H](C)O2	inactive
C[C@@H]1CN([C@@H](C)CO)C(=O)Cc2cc(NC(=O)c3ccncc3)ccc2O[C@@H]1CN(C)S(=O)(=O)c1cccs1	active
COc1ccc(CN(C)C[C@H]2Oc3ccc(NC(=O)Nc4ccc(C(F)(F)F)cc4)cc3CC(=O)N([C@@H](C)CO)C[C@@H]2C)cc1	active
C[C@@H]1CCCCO[C@H](CN(C)C(=O)Nc2ccccc2)[C@H](C)CN([C@@H](C)CO)C(=O)c2cc(NS(=O)(=O)c3ccc(F)cc3)ccc2O1	inactive
COc1ccc(NC(=O)Nc2ccc3c(c2)C(=O)N([C@@H](C)CO)C[C@@H](C)[C@H](CN(C)Cc2ccccc2)OCCCC[C@H](C)O3)cc1	active
CCCCOc1cc(C(=O)OCCN(CC)CC)ccc1N.Cl	inactive
C[C@H]1CCCCO[C@H](CN(C)Cc2ccc3c(c2)OCO3)[C@@H](C)CN([C@@H](C)CO)C(=O)c2cc(NS(=O)(=O)c3ccc(F)cc3)ccc2O1	inactive
C[C@@H]1CCCCO[C@@H](CN(C)C(=O)CCCN(C)C)[C@@H](C)CN([C@H](C)CO)C(=O)c2cc(NS(C)(=O)=O)ccc2O1	inactive
COc1cc(OC)c([C@@H]2c3c(n(C)c(=O)n(C)c3=O)N=C3COC(=O)C32)cc1OC (stereo partly drawn)	inactive

SMILES	cytotoxicity call
CCC1(O)C(=O)OCc2c1cc1n(c2=O)Cc2cc3cc(O)ccc3nc2-1 (stereo not drawn)	inactive
C[C@@H]1CCCCO[C@@H](CN(C)C(=O)NC2CCCCC2)[C@@H](C)CN([C@@H](C)CO)C(=O)c2cc(NS(=O)(=O)c3ccc(F)cc3)ccc2O1	inactive
CO[C@@H]1CN(C)C(=O)c2cc(NC(=O)NC3CCCCC3)ccc2OC[C@H](C)N(CCc2ccccc2)C[C@@H]1C	inactive
C[C@H]1CN([C@@H](C)CO)C(=O)c2cc(NS(=O)(=O)c3cn(C)cn3)ccc2O[C@H]1CN(C)S(=O)(=O)c1cn(C)cn1	inactive
COCC(=O)N(C)C[C@@H]1Oc2cc(C#Cc3ccccc3)ccc2S(=O)(=O)N([C@H](C)CO)C[C@@H]1C	inactive
CCCN(C)C[C@@H]1Oc2cc(C#Cc3ccc(OC)cc3)ccc2S(=O)(=O)N([C@H](C)CO)C[C@@H]1C	inactive
C[C@@H]1CN([C@H](C)CO)C(=O)CCCn2cc(nn2)CO[C@@H]1CN(C)C(=O)Nc1cccc(Oc2ccccn2)c1	inactive
COc1ccccc1S(=O)(=O)N(C)C[C@H]1Oc2cc(C#CCC(C)C)ccc2S(=O)(=O)N([C@@H](C)CO)C[C@@H]1C	inactive
CCCN(C)C[C@@H]1OCCCC[C@@H](C)Oc2ccc(NC(=O)Nc3ccc(C(F)(F)F)cc3)cc2C(=O)N([C@H](C)CO)C[C@@H]1C	active
C[C@@H]1CCCCO[C@@H](CN(C)Cc2ccc(Cl)c(Cl)c2)[C@H](C)CN([C@H](C)CO)C(=O)c2cc(NS(=O)(=O)c3ccc(F)cc3)ccc2O1	active
C[C@@H]1CCCCO[C@@H](CN(C)C(=O)Cc2ccccc2)[C@H](C)CN([C@@H](C)CO)C(=O)c2cc(NS(=O)(=O)c3ccc(F)cc3)ccc2O1	inactive
C[C@@H]1CCCCO[C@H](CN(C)S(=O)(=O)c2cn(C)cn2)[C@@H](C)CN([C@@H](C)CO)C(=O)c2cc(N(C)C)ccc2O1	inactive
C[C@@H]1CN([C@H](C)CO)S(=O)(=O)c2ccc(C3=CCCCC3)cc2O[C@H]1CN(C)Cc1cncnc1	inactive
N=C(N)SC=CC(=O)O	inactive
CS(=O)(=O)N1C[C@H]2CN(C(=O)c3cnccn3)C[C@@H]2C1	inactive
C[C@@H]1CN([C@@H](C)CO)C(=O)c2cc(NC(=O)Nc3ccc(C(F)(F)F)cc3)ccc2O[C@H]1CN(C)Cc1ccc(C(F)(F)F)cc1	active
C[C@@H]1CN([C@@H](C)CO)S(=O)(=O)c2ccc(C#Cc3ccncc3)cc2O[C@@H]1CN(C)C(=O)C1CCC1	inactive
C[C@@H]1CCCCO[C@@H](CN(C)C(=O)NC2CCCCC2)[C@@H](C)CN([C@@H](C)CO)C(=O)c2cc(NS(=O)(=O)c3ccc(Cl)cc3)ccc2O1	inactive
COc1ccc([Si](C)(C)[C@@H]2[C@@H](CC(=O)N(CCO)Cc3ccccc3)O[C@]3(C(=O)N(Cc4cccc(N5CCOC5=O)c4)c4ccccc43)[C@H]2C)cc1	inactive
